Test results as given in PubChem BioAssay AID1347088 (National Center for Advancing Translational Sciences (NCATS), 2019).
Results filed as inconclusive are left out. Entries that show only a call come without a potency. Active and inactive are the calls of the source. The call rests on the fitted dose curve.

Test: qHTS for Inhibitors of the Functional Ribonucleoprotein Complex (vRNP) of Lymphocytic Choriomeningitis Arenaviruses (LCMV): Viability assay - Alamar blue signal for LCMV Confirmatory Screen
Settings: LCMV vRNP confirmatory screen cells; series mostly up to 53.9 µM

SMILES | Potency
CCCCCN=C(N)N/N=C/c1c[nH]c2ccc(OC)cc12 | 9.68 µM (active)
CC1OC(=O)[C@@H](C(C)C)NC(=O)C(C(C)C)OC(=O)[C@H](C(C)C)NC(=O)C(C)OC(=O)[C@@H](C(C)C)NC(=O)C(C(C)C)OC(=O)[C@H](C(C)C)NC(=O)C(C)OC(=O)[C@@H](C(C)C)NC(=O)C(C(C)C)OC(=O)[C@H](C(C)C)NC1=O (stereo not given in full) | 0.611 µM (active)
N#CC(=C(\N)Sc1ccccc1N)/C(C#N)=C(/N)Sc1ccccc1N | inactive
CCN(CC)C(=O)N[C@@H]1C=C2c3cccc4[nH]cc(c34)C[C@@H]2N(C)C1 | inactive
CN(C)c1ccc(O)c2c1C[C@H]1C[C@H]3[C@H](N(C)C)C(=O)C(C(N)=O)=C(O)[C@@]3(O)C(=O)C1=C2O | inactive
Cc1cccc(-c2[nH]c(C(C)(C)C)nc2-c2ccc3c(c2)OCO3)n1 | 4.32 µM (active)
CC(=O)[C@H]1CC[C@H]2[C@@H]3CCC4=CC(=O)CC[C@]4(C)[C@H]3CC[C@]12C | inactive
FC(F)(F)c1ccc(C=Cc2nc(COc3ccc(CCCCn4ccnn4)cc3)co2)cc1 | inactive
Cc1ccccc1-n1c(Cn2nc(-c3cccc(O)c3)c3c(N)ncnc32)nc2cccc(C)c2c1=O | inactive
O=C(Nc1ccc(Cl)c(Cl)c1)C1CC1 | inactive
